Source: PubChem
This excerpt belongs to a sample that is enriched for hits.
Tb PYK inh = inhibitors of Trypanosoma brucei pyruvate kinase; Potency, µM (highest dose often 76.8 µM), hits mostly inhibitors; AID 624173; TbPYK enzyme, Kinase-Glo Plus ATP luminescence, 45 min; 410,000 compounds, 0.12% hits; further: nearly all actives have a fitted effect of over 50% in size
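Readout: single end-point luminescence (Kinase-Glo Plus, 10 min). Reaction conditions were TbPYK/substrate plus 130 uM ADP, 45 min at RT, pH 7.2 TEA buffer. No-enzyme wells served as controls, and data were normalized before concentration-response fitting.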
LmPK inhibitor = LmPK (Leishmania mexicana) enzyme inhibition; Q27686; purified LmPK, Kinase-Glo ATP luminescence, 1 h; Potency, µM (doses to about 57.5 µM), usual class: inhibitors; 290,000 compounds, 0.37% hits
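0.1 nM LmPK, 0.5 mM PEP, 0.1 mM ADP; 50 mM imidazole pH 7.2, 7 mM MgCl2, 50 mM KCl; 1 h RT. Kinase-Glo luminescence readout, normalized to no-enzyme (full inhibition) and uninhibited wells.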
RE007 growth inh = less growth of the S. pombe RE007 Vpr strain | S. pombe RE007 Vpr strain, BacTiter-Glo ATP luminescence, 24 h | Potency, µM (titrated, usually from 92.2 µM), actives largely listed as inhibitors | 360,000 compounds, 0.21% hits | AID 651644; active means well fitted falling curve with a large enough effect; inconclusive means small, poorly fitted or top-dose-only effect; inactive means no such curve, though single readings can be large or run the other way; further: nearly all actives have a fitted effect of over 50% in size
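Fission yeast RE007 carrying one integrated HIV-1 vpr copy, seeded at OD 0.01 in PMG+AL medium with 23 nL pinned compound. Grown 24 h at 30 degrees; viability read by BacTiter-Glo luminescence after 5 min.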
Cycloheximide cs = affects cycloheximide protein synthesis inhibition readout, counter-screen; cell reporter, cycloheximide protein synthesis inhibition counterscreen; max response, %; 300,000 compounds, 12% hits; AID 2314; in the data active means max response mostly above about 13%, no sharp cut-off; inactive means mostly below about 14%; further: read at 38.3 µM for the half of the compounds with a filed dose
Giardia FBPA inh = Giardia lamblia aldolase inhibition; A8B2U2; purified Giardia FBPA; Potency, µM (highest dose often 59.6 µM), usual class: inhibitors; 290,000 compounds, 0.71% hits; AID 2451; further: nearly all actives have a fitted effect of over 55% in size
Target sequence (A8B2U2 whole entry, looked up): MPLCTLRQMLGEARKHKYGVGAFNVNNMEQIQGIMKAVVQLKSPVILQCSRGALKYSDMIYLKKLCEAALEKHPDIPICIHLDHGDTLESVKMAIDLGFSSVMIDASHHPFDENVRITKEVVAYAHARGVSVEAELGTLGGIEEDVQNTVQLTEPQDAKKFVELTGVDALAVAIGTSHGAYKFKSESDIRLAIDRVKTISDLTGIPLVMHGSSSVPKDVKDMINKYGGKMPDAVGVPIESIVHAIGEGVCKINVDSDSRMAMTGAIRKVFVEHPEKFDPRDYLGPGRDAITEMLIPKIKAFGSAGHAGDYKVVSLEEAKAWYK
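40 nM FBPA preincubated 10 min at RT with compound (up to 57.5 uM final), then substrate plus GAPDH/TPI/NAD/arsenate coupling and diaphorase/resazurin added. Fluorescence read after 20 min at RT, 525/598 nm.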
Shiga toxin inh = blocks Shiga toxin action in Vero cells; Vero cells, Shiga toxin protein synthesis inhibition reporter; inhibition, % at 38.7 µM; 290,000 compounds, 9.2% hits; in the data active means inhibition mostly above about 28%, no sharp cut-off; inactive means mostly below about 43%
Hits are given with their value; i = inactive; ? = inconclusive; nt = no result given; [ ] = dose if it differs, or a comment. Unless noted, the call rests on the fitted dose curve; in most records, active means well fitted curve in the direction sought with a large enough effect; inconclusive means small, poorly fitted or top-dose-only effect, or another doubt; inactive means no such curve, though single readings can be large; an effect the other way counts as inactive or inconclusive.

SMILES | Tb PYK inh | LmPK inhibitor | RE007 growth inh | Cycloheximide cs | Giardia FBPA inh | Shiga toxin inh
CCCCc1ccc(NC(=O)C(C)CC)cc1 (stereo unspecified) | i | ? | i | 48.3 | ? | 50.5
COc1ccc(-c2nn(-c3ccccc3)cc2/C=N/N2C(=O)CSC2=S)cc1 | i | i | i | 29 | i | i
COc1cccc([C@@H]2Oc3ccc(OC)cc3C(=O)[C@H]2O)c1 | i | i | i | 39.5 | i | 42.3
CCc1nnc(NC(=O)c2nc(SCc3ccc(F)cc3)ncc2Cl)s1 | i | nt | nt | nt | nt | nt
CCCc1cnc(N2CCN(C(=S)NC)CC2)nc1 | i | i | i | 44 | i | 66
COCCCNc1oc(-c2ccccc2F)nc1C#N | i | i | i | 24.0 | i | i
Nn1c(Cc2ccccc2)nc2sc3c(c2c1=O)CCC3 | i | i | i | i | i | i
CC(C)c1c(C(=O)N/N=C/c2ccc(C(F)(F)F)cc2)nnn1-c1nonc1N | i | i | i | i | i | i
CCCCCCN(CCCCCC)C(=O)Cc1c(-c2ccc(Cl)cc2)[nH]c2ccc(Cl)cc12 | nt | nt | nt | nt | i | nt
COc1ccccc1Nc1nc(N)nc(CSc2nncn2C)n1 | i | i | i | i | i | i
O=C(Cn1c(=O)oc2cc(S(=O)(=O)N3CCCCC3)ccc21)NCc1ccc(Cl)cc1 | i | nt | nt | nt | nt | nt
COc1ccc(-n2ncc3c(N(C)C4CCCCC4)ncnc32)cc1 | i | i | i | 44.7 | i | 73.7
COc1ccccc1Nc1nc(N)nc(CSC(=S)N2CCC(C)CC2)n1 | i | i | i | 43 | i | i
CCOC(=O)CSc1nc2cc(C(=O)N3CCC(C(N)=O)CC3)ccc2c(=O)n1C1CCCCC1 | i | i | i | i | i | i
O=C(Cc1noc2ccccc12)NNC(=S)Nc1ccccc1 | i | i | i | i | i | i
Cc1cc(OCC(=O)Nc2ccc(S(=O)(=O)N3CCN(C)CC3)cc2)ccc1Cl | i | i | i | i | i | i
CN(Cc1cccnc1)Cc1cn(C)nc1-c1cccc(Cl)c1 | i | i | i | i | i | i
COc1cccc(C(=O)O/N=C(\C)c2cnccn2)c1 | i | ? | i | 18.8 | i | i
CCC/C(O)=C1\C(=O)CCCC1=NCCc1c(C)[nH]c2ccc(OC)cc12 | i | i | i | i | i | i
Nc1nc(Sc2c([N+](=O)[O-])cc(C(F)(F)F)cc2[N+](=O)[O-])n[nH]1 | i | i | i | i | i | 48
O=C(Nc1nnc(SCC(=O)N2CCCc3ccccc32)s1)c1ccc2ccccc2c1 | i | i | i | 37 | i | 58
Cc1ccccc1C(=O)Nc1cc2c(cc1N1CCCCC1)n(C)c(=O)n2C | i | nt | nt | nt | nt | nt
CSc1ccc(/C=C/C(=O)N2CCCN(C)CC2)cc1 | i | i | i | 23.2 | i | 52.5
Cc1cc(C)cc(NC(=O)Cn2ncn3c(cc4ccccc43)c2=O)c1 | i | i | i | i | i | i
O=C(Nc1ccc(N2CCN(C(=O)c3ccccc3)CC2)cc1)c1ccc2c(c1)OCCO2 | i | i | i | 55 | nt | 62
SMILES | Tb PYK inh | LmPK inhibitor | RE007 growth inh | Cycloheximide cs | Giardia FBPA inh | Shiga toxin inh
COc1ccc(-c2nnc(SCC(=O)c3ccc(NC(C)=O)cc3)o2)cc1OC | i | nt | nt | nt | nt | nt
O=C(CSc1nc(=O)n(Cc2ccco2)c2c1CCC2)Nc1cccc(F)c1 | i | nt | nt | nt | nt | nt
CCOCCOC(=O)C1=C(C)Nc2ccc(C)cc2S1 | i | i | i | 21.8 | i | i
O=C(Cc1csc(NC(=O)c2ccccc2)n1)NO | i | i | i | i | i | i
COc1ccc(C(=O)N/C(=C\c2ccc(Cl)cc2)C(=O)NCCN2CCOCC2)cc1 | i | nt | i | nt | nt | nt
CC(C)OCCCN1CN(S(=O)(=O)c2cccc(Cl)c2)c2nc3ccccc3nc21 | i | i | i | 22 | i | 38
COc1ccc(NC(=O)CSc2nccn2Cc2ccco2)cc1OC | i | i | i | 27 | nt | 36
COc1ccccc1N=Cc1nc(-c2ccccc2)oc1OC(C)=O | i | i | i | i | i | i
COc1ccc2c(c1)oc(=O)c1ccccc12 | i | i | i | 33 | i | 71
CCSC1(SCC)N=C(N)C2(C#N)C(c3ccccc3)NC(C)=C(C)C12C#N (stereo unspecified) | i | i | 56µM | i | i | i
Cc1cccc(NC(=O)C(=O)NCCc2sc(-c3ccccc3)nc2C)c1C | i | nt | nt | nt | nt | nt
Cc1ccc(NC(=O)C2COc3ccccc3O2)c(C)c1 (stereo unspecified) | i | i | i | 23 | i | nt
CC(C)c1nnc(NC(=O)c2ccc3c(c2)OCO3)s1 | i | i | i | 39.9 | i | 125.2
CCSc1nnc(NC(=O)c2ccccc2C)s1 | i | i | i | 36.1 | i | 125.3
CC(Cc1cccs1)NC(=S)Nc1ccccc1 (stereo unspecified) | i | i | i | 18 | i | 40
CC(C)c1ccc(/C=C/C(=O)N2CCCCCC2)cc1 | i | i | i | 21 | i | i
CCOCCCN1CN(S(=O)(=O)c2ccc(Cl)cc2)c2nc3ccccc3nc21 | i | i | i | i | i | i
O=C(NCCc1c[nH]c2ccccc12)c1ccccc1O | nt | nt | nt | 38 | i | 29
c1ccc(-c2ccc3ccccc3n2)cc1 | i | nt | i | nt | nt | nt
O=C(CSc1ccccc1[N+](=O)[O-])NC1CCS(=O)(=O)C1 (stereo unspecified) | i | i | i | i | i | i
Fc1ccc2c(c1)-c1c(cnc3cc(-c4ccc(Cl)cc4)nn13)CO2 | i | nt | nt | nt | nt | nt
Cc1c(C(=O)N(C)C(C)c2ccccn2)oc2c(F)cccc12 (stereo unspecified) | i | i | ? | 51 | nt | 75
Cc1ccc(NC(=O)N2CCCCCC2)cc1C | i | i | i | 44.3 | nt | 69.0
O=C(CCC(=O)c1cccs1)NCc1ccccc1Cl | i | nt | i | nt | nt | nt
CCNc1ncc2nc(-c3ccc(F)cc3)c(=O)n(C)c2n1 | nt | nt | nt | nt | i | nt
CCCC(=O)Nc1cc(C)c(NC(=O)c2ccco2)cn1 | i | i | i | i | i | nt
Cc1ccc(C2=NN(C(=O)CNCCO)C(c3cccs3)C2)cc1 (stereo unspecified) | i | i | i | 42 | nt | i
Cc1sc2ncnc(SCC(=O)c3cccs3)c2c1C | i | i | i | 35 | i | 72
CCOC(=O)c1c(C)[nH]c(C(=O)N2CCCC(C(=O)c3cccc(OC)c3)C2)c1C (stereo unspecified) | i | i | i | i | i | i
C/C=C\C(=O)Nc1cccc(C2=NOC3(C2)C[C@@H](C(N)=O)N(C(=O)c2ccc(OC)cc2)C3)c1 (stereo partly specified) | i | i | i | i | i | i
